Test results from PubChem BioAssay AID720697 (Broad Institute, 2013).
Potency and affinity values are given separately. Inconclusive results are not listed. Values without a mark were called inactive.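 Rule for the calls: active = signal loss with fitted half-maximal concentration at or below twice the top valid tested dose in every test run; inconclusive = runs disagree, flat 30 to 70% signal loss, or poor fit; inactive = all runs flat, opposite direction, or potency beyond limit.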

Experiment: HEK293T cytotoxicity, dose response, cytotoxicity control for miR-122 modulator project, cell-based, inhibitor set, cherry-pick, set 2 (AID 720697);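 note: 0% = median of neutral control wells and -100% = MG132 positive control wells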
Conditions: HEK293T viability, CellTiter-Glo luminescence, 48 h; series mostly up to 26 µM; activity change, negative = cytotoxicity: at the top concentration

Row | Structure (SMILES) | activity change, negative = cytotoxicity
1 | CC(C)C(=O)Nc1ccc2c(c1)C(=O)N(C)[C@H]1CC[C@@H](CC(=O)NCCCN(C)C)O[C@H]1CO2 | 82%
2 | CN1C(=O)c2cc(NC(=O)c3cccc(F)c3)ccc2OC[C@H]2O[C@@H](CC(=O)NC3CCC3)CC[C@H]21 | -34.2%
3 | O=C(Nc1ccccc1N1CCN(C(=O)c2ccc(Cl)cc2)CC1)c1cccnc1 | 85.2%
4 | C[C@H]1CN([C@@H](C)CO)C(=O)c2cc(C#Cc3cccnc3)cnc2O[C@H]1CN(C)S(=O)(=O)c1ccccc1F | 38.2%
5 | C/C=C/c1ccc([C@@H]2[C@@H](CO)N(Cc3ccccn3)[C@H]2CNC(=O)CC)cc1 | 51.4% [at 23.5 µM]
6 | CCNC(=O)C[C@@H]1CC[C@H]2[C@@H](COc3ccc(NC(=O)c4ccc(C(F)(F)F)cc4)cc3C(=O)N2C)O1 | 65.7% [at 23.5 µM]
7 | CNC(=O)C[C@@H]1CC[C@@H]2[C@@H](COc3ccc(NC(=O)NC(C)C)cc3C(=O)N2C)O1 | 32.5%
8 | O=C(Nc1ccc(F)cc1)N1C[C@H]2[C@@H](c3ccccc31)[C@H](CO)N2C(=O)c1ccncc1 | -10.7%
9 | CCCC(=O)Nc1ccc2c(c1)C(=O)N(C)[C@@H]1CC[C@H](CC(=O)NCCN3CCCCC3)O[C@H]1CO2 | -14.8%
10 | CC(C)C(=O)Nc1ccc2c(c1)C(=O)N(C)[C@H]1CC[C@H](CC(=O)Nc3cccc(F)c3)O[C@@H]1CO2 | 43.4%
11 | CNC(=O)C[C@@H]1CC[C@@H]2[C@@H](COc3ccc(NC(=O)Cc4cccs4)cc3C(=O)N2C)O1 | 40.2%
12 | COCC(=O)N(C[C@@H]1N[C@H](CO)[C@H]1c1ccc(-c2cccnc2)cc1)C(C)C | -13.9%
13 | CN(C)CCNc1ncnc2c1sc1nc(N3CCOCC3)c3c(c12)CC(C)(C)SC3 | -130%
14 | C/C=C/c1ccc([C@@H]2[C@@H](CO)N(C(C)=O)[C@@H]2CN(C)C(=O)c2ccccn2)cc1 | 203%
15 | CN[C@H]1C[C@H]2c3[nH]c4ccc(-c5ccc(OC)cc5)cc4c3CCN2C(=O)[C@H]1[C@H](C)O | 32.2% [at 12 µM]
16 | CNC(=O)C[C@@H]1CC[C@@H]2[C@@H](COc3ccc(NC(=O)c4cccc(OC)c4)cc3C(=O)N2C)O1 | 59.4%
17 | Fc1ccc(CN2CCN(c3ncnc4scc(-c5ccc(F)cc5)c34)CC2)cc1 | 26%
18 | C/C=C/c1ccc([C@H]2[C@@H](CO)N(C(=O)COC)[C@H]2CNC(=O)CC)cc1 | -19.9%

Row | Structure (SMILES) | activity change, negative = cytotoxicity
19 | CN1C(=O)c2cc(NS(=O)(=O)c3ccc(Cl)cc3)ccc2OC[C@@H]2O[C@H](CC(=O)N3CCc4ccccc4C3)CC[C@H]21 | 53%
20 | C/C=C/c1ccc([C@H]2[C@H](CO)N[C@@H]2CN(CC)C(=O)c2cccnc2)cc1 | 72.5%
21 | Cc1ccccc1NCN1C(=O)C2C3C=CC(C3)C2C1=O (stereo unspecified) | 58%
22 | NC(=O)c1cn(-c2ccccc2)nc1-c1cc2ccccc2oc1=O | 66.9%
23 | C/C=C/c1ccc([C@@H]2[C@H](CO)N[C@H]2CN(CC)C(=O)CN2CCOCC2)cc1 | 47%
24 | CO[C@@H]1CN(C)C(=O)c2cc(NC(=O)Nc3cc(Cl)cc(Cl)c3)ccc2OC[C@H](C)NC[C@H]1C | 10.9%
25 | O=c1c2cc(N3CCOCC3)ccc2[nH]c(=S)n1CCCN1CCCC1 | 25.1%
26 | CC(=O)Nc1ccc2c(c1)C(=O)N(C)[C@H]1CC[C@@H](CC(=O)NCc3ccc4c(c3)OCO4)O[C@@H]1CO2 | 125% [at 23.5 µM]
27 | COCC(=O)N(C[C@@H]1[C@@H](c2ccccc2)[C@H](CO)N1C(=O)NC(C)C)C(C)C | 64.9%
28 | C/C=C/c1ccc([C@@H]2[C@@H](CO)N(C(=O)Cc3cccnc3)[C@H]2CNC(C)=O)cc1 | 128%
29 | COc1ccc2[nH]c(C(=O)O)c(NS(=O)(=O)c3ccc(Cl)s3)c2c1 | 69.3%
30 | CC(C)N(C[C@H]1[C@H](c2ccccc2)[C@@H](CO)N1S(C)(=O)=O)C(=O)CN(C)C | 146% [at 23.5 µM]
31 | O=C(C1CCCCC1)N1C[C@@H]2[C@H](c3ccccc31)[C@H](CO)N2Cc1ccccc1Cl | -29.8% [at 23.5 µM]
32 | CCC(=O)N1[C@H](CO)[C@H](c2ccccc2)[C@@H]1CN(C(C)C)S(C)(=O)=O | 113%
33 | CCCNC(=O)N1C[C@@H]2[C@H](c3ccccc31)[C@@H](CO)N2Cc1cc(F)ccc1F | 30.6% [at 23.5 µM]
34 | CCN(C[C@@H]1N[C@@H](CO)[C@@H]1c1ccc(C2=CCCC2)cc1)C(=O)c1cccnc1 | -18.4% [at 23.5 µM]
35 | C[C@H](CO)N1C[C@H](C)[C@@H](CN(C)Cc2ccc(-c3ccccc3)cc2)Oc2ncc(C#CCN(C)C)cc2C1=O | 108%
36 | Cc1cc(C(=O)N/N=C/c2cc(Br)ccc2OC(=O)c2ccccc2)n[nH]1 | -27.6%
